Bioassay records: PubChem BioAssay, National Center for Advancing Translational Sciences (NCATS)
KB-3-1 cytotox = qHTS assay for MDR1-selective chemotherapeutics: Primary screen using the parental adenocarcinoma cell KB-3-1; KB-3-1 viability, CellTiter-Glo ATP luminescence, 72 h; Potency, µM (series often up to 46.1 µM), actives largely listed as cytotoxic; 1.4% of 400,000 active; AID 1347075, 2019; further: on the % scale 0 is the no-effect control and ±100 the full control effect; nearly all actives have a fitted effect of over 60% in size
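Cytotoxicity in the drug-sensitive parental line KB-3-1 was scored as loss of CellTiter-Glo luminescence following 72 h incubation with compound. Values come from curve fitting of normalized concentration-response data.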
KB-V1 MDR tox = qHTS assay for MDR1-selective chemotherapeutics: Primary screen using the drug-selected MDR subline cells KB-V1; Potency, µM (top dose mostly 46.1 µM), actives largely listed as cytotoxic; KB-V1 MDR cells viability, CellTiter-Glo, 72 h; 3.4% of 400,000 active; further: on the % scale 0 is the no-effect control and ±100 the full control effect; nearly all actives have a fitted effect of over 60% in size
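KB-V1 cells (P-gp-expressing MDR subline of KB-3-1) in phenol-red-free DMEM with 10% FBS were exposed to library compounds over a concentration series for 72 h at 37 degrees C. Viability read by CellTiter-Glo luminescence; concentration-effect curves fitted after normalization.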
MCF10A rereplic = A quantitative high throughput screen for small molecules that induce DNA re-replication in MCF 10a normal breast cells. MCF 10A DNA re-replication, Hoechst nuclear intensity, 48 h. Potency, µM (highest dose often 46.1 µM), for inactives: at the highest dose activity, positive = re-replication, hits mostly activators. 2.9% of 350,000 active; further: % of control where 0% means no effect; nearly all actives have a fitted effect of over 50% in size
HT1080-NT tox = qHTS for induction of synthetic lethality in tumor cells producing 2HG: qHTS for the HT-1080-NT fibrosarcoma cell line; HT-1080-NT fibrosarcoma viability, CellTiter-Glo ATP luminescence, 48 h; Potency, µM (titrated, usually from 46.1 µM), inactives show top-dose activity, negative = less viability, most hits filed as cytotoxic; 1.6% of 360,000 active; AID 686970, 2013;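 further: NT is the 2HG producing partner of a matched IDH1 knockdown line; 0% = DMSO-treated cells and -100% = media-only wells without cells; nearly all actives have a fitted effect of over 55% in size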
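Compounds were tested in concentration-response format on HT-1080-NT cells for 48 hours at 37 degrees C. Cell viability came from CellTiter-Glo luminescence; curves were classified by r2, response magnitude and activity.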
HT1080 IDH1KD tx = qHTS for induction of synthetic lethality in tumor cells producing 2HG: qHTS for the HT-1080-IDH1KD cell line; HT-1080 IDH1 knockdown viability, ATP luminescence, 48 h; Potency, µM (top dose mostly 46.1 µM), without a hit: at the top dose activity, negative = toxicity, hits mostly cytotoxic; 2% of 360,000 active; AID 686971, 2013;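 further: 0% = DMSO wells and -100% = cell-free medium wells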
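IDH1KD HT-1080 cells, 750/well, RPMI + 5% FBS; compound pinned after 2 h settling; 48 h, 37 °C; CellTiter-Glo luminescence; % activity normalised to DMSO and no-cell wells; curves fitted, classed by r2 and efficacy.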
SW480 rereplic = A quantitative high throughput screen for small molecules that induce DNA re-replication in SW480 colon adenocarcinoma cells | SW480 DNA re-replication, Hoechst DNA content imaging, 48 h | Potency, µM (doses to about 46.1 µM), for the others: top-dose re-replication activation, usual class: activators | 1.8% of 340,000 active; further: % of control where 0% means no effect; nearly all actives have a fitted effect of over 55% in size
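Cells (250 per well) received 23 nL compound or DMSO by pin tool and were kept 48 hr at 37 C, 5% CO2. Nuclei were then stained with Hoechst for 40 min and scanned for DNA content.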
Active calls of the source: *; i = inactive; u = inconclusive; x = no result given; ! = not confirmed by another sample. Sampled rows, rich in hits. Any-hit rate of the full collection: about 7.9%. The call rests on the fitted dose curve; in most records, active means well fitted curve in the direction sought with a large enough effect; inconclusive means small, poorly fitted or top-dose-only effect, or another doubt; inactive means no such curve, though single readings can be large; an effect the other way counts as inactive or inconclusive. Potency means the concentration at half of the fitted maximal effect.

SMILES	KB-3-1 cytotox	KB-V1 MDR tox	MCF10A rereplic	HT1080-NT tox	HT1080 IDH1KD tx	SW480 rereplic
Cc1cccc(NC(=O)CN2c3ccccc3S(=O)(=O)c3ccccc32)c1C	i	i	x	x	x	x
COc1ccc(NS(=O)(=O)c2cc([N+](=O)[O-])ccc2N/N=C\c2c(C)[nH]c3ccccc23)cc1	u	u	9.2µM*	-3%	-4%	4%
COc1ccc(N2C(c3ccsc3)=Cc3cc4c(cc3C2c2c[nH]c3ccccc23)OCO4)cc1 (stereo not given)	u	i	x	21µM*	u	x
COc1ccc(NC(=O)C2CCN(Cc3cnn(-c4ccccc4)c3-n3cccc3)CC2)cc1OC	i	u	-8%	-16%	-15%	-5%
CC(=O)NNC(=O)c1[nH]c2ccc(Cl)cc2c1-c1ccccc1	i	u	8%	-28%	u	9%
Clc1ccc(CSc2ncn(-c3ccccc3)n2)cc1	i	21µM*	6%	11%	12%	-14%
CCCCCCCCn1c(=O)c(C(=O)OC)c(N)c2ccccc21	u	u	21µM*	21µM*	16µM*	-12%
O=C(NCc1ccco1)c1ccc(Cl)c(S(=O)(=O)N2CCCC2)c1	i	i	3%	1%	8%	2%
C=CCNc1nc2c(c(=O)n(C)c(=O)n2C)n1CCCCCC	1.5µM*	1.5µM*	15%	-1%	-10%	1%
CSc1nc(C)c2c(n1)N(c1ccc(C(C)C)cc1)CC2	i	8.2µM*	8%	5%	1%	14%
Cc1ccc(NC(=S)NNC(=S)Nc2ccc(C)cc2C)cc1	1µM*	4.6µM*	21%	-30%	-21%	26%
Cc1cc(C)n(-c2nc(Nc3ccccc3C(F)(F)F)nc(-n3nc(C)cc3C)n2)n1	i	0.92µM*	u	9.2µM*	u	u
CC(C(=O)Nc1cc(C(F)(F)F)ccc1Cl)n1nnc2sc3c(c2c1=O)CCCC3 (stereo not given)	i	i	x	x	x	x
CCOCCCNC(=O)c1ccc2c(c1)OCO2	i	i	4%	10%	10%	-9%
CCN=c1scc(-c2cccs2)n1/N=C/c1cc(OC)ccc1O	18µM*	u	5.8µM*	-17%	-25%	u
CCNc1cccc(S(=O)(=O)N2CCCN(S(=O)(=O)c3ccc4c(c3)OCCO4)CC2)c1	i	i	x	x	x	x
CC1CCCCN1C(=O)CSc1nnc2c(n1)[nH]c1ccc(F)cc12 (stereo not given)	i	i	6%	18%	0%	-4%
Cc1ccc(C)c(S(=O)(=O)N2CCCCC2CCNC(=O)C(=O)NCc2ccccc2)c1 (stereo not given)	26µM*	u	u	u	u	u
Cn1nnnc1Sc1ncnc2scc(-c3ccsc3)c12	u	i	16µM*	x	x	u
Cc1ccc(S(=O)(=O)N2CCN(C(=O)COC(=O)Cc3c(F)cccc3Cl)CC2)c(C)c1	i	i	-10%	-1%	1%	9%
CC(=O)c1c(C)[nH]c(C(=O)Nc2ccc(N3CCCCCC3)cc2)c1C	i	i	x	-11%	-15%	x
CC(C)c1ccc(NC(=O)CSC2=Nc3ccccc3C3=NC(CC(=O)NCc4cccs4)C(=O)N23)cc1 (stereo not given)	i	i	x	x	x	x
CCc1ccc2c(c1)c(=O)c(S(=O)(=O)c1ccc(F)cc1)cn2CC(=O)Nc1ccc(C)cc1C	i	i	x	x	x	x
O=P(O)(O)OP(=O)(O)O	x	x	-1%	x	x	10%
Cc1ccc(Cl)c(Nc2ccccc2C(=O)O)c1Cl	i	i	27µM*!	u	u	-9%
CCC(=O)n1nc(-c2cccnc2)nc1NCc1ccccc1	u	i	-4%	-35%	4.6µM*	-2%
